Many of the other results were omitted from the sample, so hits are more common in it than they were.
HIV RNase H inh-1 – HIV-1 RT RNase H inhibitors, primary screen, biochemical, fluorescence; Gag-Pol polyprotein (Human immunodeficiency virus type 1 group M subtype B (isolate …; RT-RNase H RNA/DNA duplex cleavage; actives 1.9% (n = 65,000); inhibition, % at 10 µM; AID 565, 2006; in the data active = inhibition above about 50%
HIV RNase H inh-2 – HIV-1 RT RNase H inhibitors, retest, confirmation, biochemical. actives 39% (n = 1,000). AID 651, 2007. shares compounds with HIV RNase H inh-1. Recombinant RT RNase H, fluorescent RNA/DNA duplex cleavage. inhibition, % at 10 µM; in the data active = inhibition above about 48%; inconclusive = no clear call, values can overlap the other calls
Numbers stand for hits; - = inactive; ? = inconclusive.

SMILES	HIV RNase H inh-1	others
O=C(CCCC(=O)N(CC(=O)NC1CCCC1)Cc1ccc2c(c1)OCO2)Nc1ccccn1	-
CCCCCn1c(N2CCN(c3cccc(Cl)c3)CC2)nc2c1c(=O)[nH]c(=O)n2C	-
COc1cc(C)c(Br)cc1S(=O)(=O)N1CCCC1	-
CCn1c(SCC(=O)Nc2nccs2)nnc1-c1cc2cccc(OC)c2o1	-
CCCCCC#CCC#CCC#CCC#CCCCC(=O)O	97	HIV RNase H inh-2=66
O=C(NCc1ccccn1)c1nnc(Cc2ccc(Cl)cc2)o1	-
Cc1oncc1C(=S)Nc1ccccc1	74	HIV RNase H inh-2=-
CC(=O)N1CCc2cc(S(=O)(=O)NC(CC(C)C)C(=O)Nc3cc(C(=O)O)ccc3C)ccc21 (stereo not given)	61	HIV RNase H inh-2=-
Cc1ccc(-c2nc3cnccn3c2Nc2ccc3c(c2)OCO3)o1	-
O=C(CN1C(=O)c2ccccc2C1=O)Nc1ccc(-c2nc3ccccc3o2)cc1	66	HIV RNase H inh-2=-
CCCCNC(=O)c1ccc2nc(-c3ccco3)c(-c3ccco3)nc2c1	91.5	HIV RNase H inh-2=-
CS(=O)(=O)NCc1nnc(SCC(=O)NC2CCCCC2)n1-c1ccc(F)cc1	-
Cc1cc(C2C(=O)C(C(=O)c3ccc(Cl)cc3)C(=O)CC2(C)C)on1 (stereo not given)	-
CCOC(=O)c1cc2c(=O)n3cccc(C)c3nc2n(CCc2ccccc2)c1=N	-
CCCOc1ccc(N2C(=O)CC(N(O)c3ccccc3)C2=O)cc1 (stereo not given)	-
CC1(C)CC(=O)C2=C(C1)OC(N)=C(C#N)C2C1CC=CCC1 (stereo not given)	-
Cc1ccc(-c2nc3ncccn3c2Nc2ccc3c(c2)OCCO3)o1	-
Cc1ccc(S(=O)(=O)NC2=NCCC2)cc1	-
O=C(NCc1ccco1)C1CC(=O)N(c2ccc(O)cc2)C1 (stereo not given)	-
CCOC(=O)c1cnc(-c2ccccc2)nc1N	-
Cc1cc(C)c2c(=O)n(CC(=O)N3CCC(Cc4ccccc4)CC3)sc2n1	79	HIV RNase H inh-2=-
Cc1cc(C)nc(SC2=CS(=O)(=O)c3ccccc32)n1	-
Cc1oc(-c2ccccc2)nc1CS(=O)CC(=O)N1CCc2ccccc2C1 (stereo not given)	-
CCOC(=O)c1c(NC(=O)CSc2n[nH]c(N)n2)sc(CC)c1C	-
CCOC(=O)N1CCN(C(=O)c2ccc3c(c2)NC(=O)C(N2CCOCC2)S3)CC1 (stereo not given)	-
SMILES	HIV RNase H inh-1	others
CCOC(=O)c1cnc2nc[nH]n2c1=O	-
Cc1ccc(-c2nn3c(C)nnc3s2)cc1NC(=O)c1ccc(-c2cccc(Cl)c2)o1	-
Cc1ccc2cc3cc(C(=O)NCCC(C)C)oc3nc2c1	-
CCOCCCNC(=O)C1c2ccccc2C(=O)N2CCc3ccccc3C12 (stereo not given)	-
O=C(Cc1cccs1)Nc1ccc(NC(=O)c2ccco2)cc1	-
COC(=O)c1ccc2c(c1)NC(=O)C(N1CCCC1)S2 (stereo not given)	-
Cn1c(COc2ccc(Cl)cc2)nnc1SCC(=O)NC1CCCCC1	-
O=C(c1ccc2c(c1)ncn2C1CCCCCC1)N1CCC2(CC1)OCCO2	-
CCOC(=O)N1CCC(N2C(=O)c3ccc(C(=O)NC4CCCCCC4)cc3C2=O)CC1	64.1	HIV RNase H inh-2=-
O=C(O)c1ccc2c(c1)N(Cc1ccccc1F)C(=O)c1ccccc1S2=O (stereo not given)	-
COc1ccc(NS(=O)(=O)c2ccc(NS(C)(=O)=O)cc2)cc1	-
COc1ccc(N2C(=O)CC(Sc3nnc(-c4ccccc4)o3)C2=O)cc1 (stereo not given)	-
COC(=O)c1nc2n(n1)C(c1cc(OC)ccc1OC)C(C(=O)OC1CCCCC1)=C(C)N2 (stereo not given)	-
C=CCn1c(COc2cccc3ccc(C)nc23)nnc1SCC(N)=O	-
CCOC(=O)c1c(C(F)(F)C(F)(F)C(F)(F)C(F)(F)F)n[nH]c1C	-
O=C(CN1CCN(Cc2ccccc2)CC1)c1c[nH]c2ccccc12	-
Cc1cc(NC(=O)CN2CCc3ccccc3C2)nc2c1c(=O)oc1ccccc12	57.8	HIV RNase H inh-2=-
OCCSc1c(F)c(SCCO)c(SCCO)c(F)c1SCCO	-
COCCN1CC(O)=C(c2nc3ccccc3c(=O)[nH]2)C1=N	-
CC(=O)Nc1nc2n(n1)C(c1ccccc1)C=C(c1ccccc1)N2 (stereo not given)	-
COc1ccc(Cl)c(NCCC(=O)O)c1	-
O=C(C1CCC1)N1CCc2cc(S(=O)(=O)NCCN3CCN(c4ccccc4F)CC3)ccc21	-
COC(=O)c1ccccc1NC(=O)CN1C(=O)C2CCCN2c2ncc(Cl)cc21 (stereo not given)	60	HIV RNase H inh-2=?
c1cncc(-c2nnc3sc(C4CCCCC4)nn23)c1	-
CCCn1nnnc1SCC(=O)Nc1ccc(F)cc1	-
SMILES	HIV RNase H inh-1	others
COc1ccc(NC(=O)C23CCC(C)(C(=O)C2)C3(C)C)cc1 (stereo not given)	-
CCOc1cc(C2CC(=O)N3CN(C4CCCCC4)CSC3=C2C#N)ccc1O (stereo not given)	79	HIV RNase H inh-2=72
Cc1ccc2c(c1)nnn2C1CCN(C(=O)C2CCCCC2)CC1	-
CC(C)C1C(C#N)=C(N)SC(N)=C1C#N	-
CCOC(=O)c1c(C2COc3ccccc3O2)csc1NC(=O)c1ccco1 (stereo not given)	97	HIV RNase H inh-2=54
CCn1c(COc2ccccc2)nnc1SCC(=O)NC1CCCCC1	62.7	HIV RNase H inh-2=-
CSc1nc2c(cnn2-c2ccc(C)c(C)c2)c(=O)[nH]1	-
Cc1ccc2cc3cc(C(=O)NCc4ccc5c(c4)OCO5)oc3nc2c1	-
CCOC(=O)Cn1c(=O)oc2cc(S(=O)(=O)Nc3cc(Cl)ccc3OC)ccc21	-
COc1ccc(C2C=C(c3ccc(Cl)cc3)Nc3nc(NC(C)=O)nn32)cc1 (stereo not given)	56	HIV RNase H inh-2=-
CCCCCOC(=O)C1=C(C)N(C)C(=O)NC1c1cc(Br)c(O)c(OC)c1 (stereo not given)	-

Assay outcomes (PubChem)
